Key:
Assay in all cases: log2 ratio of Biotin-Ahx-Ub-VS probe labelling (fragment/DMSO); higher = less target engagement (more negative = stronger competition), active = hit call of the paper (q ≤ 0.05, log2 ratio ≤ -1)
Details in all cases: compound concentration: 200 uM; treatment time: 3 h
USP19 = target: T1, USP19 (UniProt O94966)
T1 sequence (whole entry): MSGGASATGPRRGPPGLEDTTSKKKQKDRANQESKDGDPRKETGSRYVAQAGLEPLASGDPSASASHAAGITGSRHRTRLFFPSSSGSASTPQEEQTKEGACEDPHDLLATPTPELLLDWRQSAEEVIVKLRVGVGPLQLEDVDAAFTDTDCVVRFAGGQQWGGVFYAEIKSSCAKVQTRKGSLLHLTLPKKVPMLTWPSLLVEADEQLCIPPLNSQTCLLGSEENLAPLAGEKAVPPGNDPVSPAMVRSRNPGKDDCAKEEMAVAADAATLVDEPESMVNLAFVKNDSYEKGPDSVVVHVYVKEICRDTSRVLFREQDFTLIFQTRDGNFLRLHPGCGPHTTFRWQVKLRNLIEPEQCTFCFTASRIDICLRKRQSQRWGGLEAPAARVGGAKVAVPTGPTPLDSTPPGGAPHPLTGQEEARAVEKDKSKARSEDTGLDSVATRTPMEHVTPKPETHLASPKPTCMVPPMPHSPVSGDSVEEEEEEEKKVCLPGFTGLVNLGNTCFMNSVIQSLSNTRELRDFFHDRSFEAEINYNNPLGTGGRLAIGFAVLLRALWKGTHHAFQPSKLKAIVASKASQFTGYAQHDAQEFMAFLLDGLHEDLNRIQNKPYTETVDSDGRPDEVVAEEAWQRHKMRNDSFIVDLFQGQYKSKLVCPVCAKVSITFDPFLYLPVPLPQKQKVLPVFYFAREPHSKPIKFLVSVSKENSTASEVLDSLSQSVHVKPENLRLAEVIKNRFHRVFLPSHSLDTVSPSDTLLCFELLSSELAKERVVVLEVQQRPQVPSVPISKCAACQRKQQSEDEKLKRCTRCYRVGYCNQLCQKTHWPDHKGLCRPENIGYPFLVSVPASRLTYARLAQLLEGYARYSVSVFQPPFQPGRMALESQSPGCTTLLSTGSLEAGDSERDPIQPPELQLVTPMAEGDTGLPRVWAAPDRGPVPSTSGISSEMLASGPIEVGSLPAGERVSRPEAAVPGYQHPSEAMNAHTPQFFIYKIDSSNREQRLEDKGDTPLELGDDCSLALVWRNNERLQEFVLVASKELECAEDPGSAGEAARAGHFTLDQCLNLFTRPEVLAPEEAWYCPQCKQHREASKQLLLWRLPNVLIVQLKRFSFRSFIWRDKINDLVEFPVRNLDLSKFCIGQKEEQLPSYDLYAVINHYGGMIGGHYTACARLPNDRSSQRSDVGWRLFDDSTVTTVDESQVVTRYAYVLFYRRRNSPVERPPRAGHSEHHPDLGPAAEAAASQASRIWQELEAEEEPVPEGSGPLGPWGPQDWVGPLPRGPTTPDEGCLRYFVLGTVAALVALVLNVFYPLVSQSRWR
Summary of the method: (§1)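 Average log2 ratios of fragment over vehicle were obtained by unpaired t-test from global-median-normalised Spectronaut label-free quantities. Proteins with ≥2 unique peptides were included. HEK293T lysate (495 µg per sample) was treated in triplicate with fragment at 200 µM or vehicle for 3 h, then with Biotin-Ahx-Ub-VS at 0.5 µM final for 1 h, and labelled DUBs were NeutrAvidin-enriched and run by diaPASEF LC-MS/MS.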

USP24 = USP24 (UniProt Q9UPU5)
Sequence of USP24 (Q9UPU5 whole entry): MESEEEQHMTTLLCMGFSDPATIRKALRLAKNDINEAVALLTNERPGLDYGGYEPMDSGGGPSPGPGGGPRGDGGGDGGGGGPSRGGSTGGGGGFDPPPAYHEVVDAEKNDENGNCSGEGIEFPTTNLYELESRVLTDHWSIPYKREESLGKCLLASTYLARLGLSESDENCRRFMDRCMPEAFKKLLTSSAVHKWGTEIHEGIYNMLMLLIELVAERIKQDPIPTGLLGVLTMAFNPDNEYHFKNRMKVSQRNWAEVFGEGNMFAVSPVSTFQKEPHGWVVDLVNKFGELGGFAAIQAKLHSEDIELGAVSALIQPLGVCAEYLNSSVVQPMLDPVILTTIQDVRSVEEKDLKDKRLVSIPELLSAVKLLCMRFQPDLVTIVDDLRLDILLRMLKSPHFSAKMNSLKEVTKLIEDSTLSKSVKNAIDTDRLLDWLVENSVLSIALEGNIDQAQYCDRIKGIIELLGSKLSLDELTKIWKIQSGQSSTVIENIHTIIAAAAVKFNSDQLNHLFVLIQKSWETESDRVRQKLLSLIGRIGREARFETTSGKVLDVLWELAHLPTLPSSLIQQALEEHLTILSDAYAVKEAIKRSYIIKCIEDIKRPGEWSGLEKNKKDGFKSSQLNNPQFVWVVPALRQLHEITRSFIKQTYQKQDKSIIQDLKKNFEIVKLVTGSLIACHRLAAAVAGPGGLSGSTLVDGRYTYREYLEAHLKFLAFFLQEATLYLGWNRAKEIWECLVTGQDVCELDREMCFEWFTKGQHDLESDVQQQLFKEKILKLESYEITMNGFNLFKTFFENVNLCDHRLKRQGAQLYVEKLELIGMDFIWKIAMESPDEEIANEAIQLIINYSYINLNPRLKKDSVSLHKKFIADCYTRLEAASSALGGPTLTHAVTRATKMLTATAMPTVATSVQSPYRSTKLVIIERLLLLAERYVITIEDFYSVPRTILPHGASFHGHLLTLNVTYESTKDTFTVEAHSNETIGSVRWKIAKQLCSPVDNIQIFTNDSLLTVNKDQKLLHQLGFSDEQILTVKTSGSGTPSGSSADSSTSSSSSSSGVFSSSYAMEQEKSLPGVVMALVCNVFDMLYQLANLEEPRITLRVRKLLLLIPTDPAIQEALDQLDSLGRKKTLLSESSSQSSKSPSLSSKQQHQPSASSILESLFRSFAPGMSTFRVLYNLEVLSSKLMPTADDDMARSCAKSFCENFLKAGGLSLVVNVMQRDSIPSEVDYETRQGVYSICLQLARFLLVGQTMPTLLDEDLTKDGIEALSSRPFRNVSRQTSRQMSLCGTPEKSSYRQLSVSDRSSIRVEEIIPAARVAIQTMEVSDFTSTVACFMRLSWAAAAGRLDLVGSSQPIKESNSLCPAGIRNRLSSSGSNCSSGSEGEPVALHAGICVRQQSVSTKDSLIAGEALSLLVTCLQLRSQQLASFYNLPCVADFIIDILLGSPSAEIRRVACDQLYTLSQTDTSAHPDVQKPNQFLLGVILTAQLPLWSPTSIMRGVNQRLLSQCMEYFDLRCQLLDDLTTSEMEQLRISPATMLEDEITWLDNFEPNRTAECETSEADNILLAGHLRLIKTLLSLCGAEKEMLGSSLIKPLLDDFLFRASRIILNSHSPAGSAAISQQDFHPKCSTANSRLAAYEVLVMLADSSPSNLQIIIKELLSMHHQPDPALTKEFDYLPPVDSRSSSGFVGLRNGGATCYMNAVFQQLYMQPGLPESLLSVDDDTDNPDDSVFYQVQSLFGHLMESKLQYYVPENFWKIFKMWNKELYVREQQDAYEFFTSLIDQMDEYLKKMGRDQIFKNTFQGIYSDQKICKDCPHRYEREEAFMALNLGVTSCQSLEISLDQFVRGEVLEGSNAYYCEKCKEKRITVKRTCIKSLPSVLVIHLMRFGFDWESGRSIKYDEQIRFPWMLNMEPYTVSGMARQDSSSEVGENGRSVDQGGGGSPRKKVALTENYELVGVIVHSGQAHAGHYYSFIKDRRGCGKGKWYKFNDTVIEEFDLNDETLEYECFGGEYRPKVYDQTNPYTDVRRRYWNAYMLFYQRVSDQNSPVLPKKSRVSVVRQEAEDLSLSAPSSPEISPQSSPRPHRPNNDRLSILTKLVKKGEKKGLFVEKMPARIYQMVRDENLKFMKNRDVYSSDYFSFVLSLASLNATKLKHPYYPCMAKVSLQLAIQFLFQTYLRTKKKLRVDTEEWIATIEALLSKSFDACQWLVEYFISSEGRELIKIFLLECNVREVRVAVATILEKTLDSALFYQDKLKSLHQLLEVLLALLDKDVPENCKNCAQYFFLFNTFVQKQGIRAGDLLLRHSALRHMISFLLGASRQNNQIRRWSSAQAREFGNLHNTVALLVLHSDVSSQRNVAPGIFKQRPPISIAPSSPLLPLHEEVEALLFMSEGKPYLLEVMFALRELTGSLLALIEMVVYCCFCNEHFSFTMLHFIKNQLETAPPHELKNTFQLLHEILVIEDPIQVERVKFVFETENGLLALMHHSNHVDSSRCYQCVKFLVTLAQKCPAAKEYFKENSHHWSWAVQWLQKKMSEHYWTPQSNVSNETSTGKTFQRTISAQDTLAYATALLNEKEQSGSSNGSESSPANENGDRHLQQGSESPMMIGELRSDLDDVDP
Summary of the method: as §1

USP25 = target: T2, USP25 (UniProt Q9UHP3)
T2 sequence (whole entry): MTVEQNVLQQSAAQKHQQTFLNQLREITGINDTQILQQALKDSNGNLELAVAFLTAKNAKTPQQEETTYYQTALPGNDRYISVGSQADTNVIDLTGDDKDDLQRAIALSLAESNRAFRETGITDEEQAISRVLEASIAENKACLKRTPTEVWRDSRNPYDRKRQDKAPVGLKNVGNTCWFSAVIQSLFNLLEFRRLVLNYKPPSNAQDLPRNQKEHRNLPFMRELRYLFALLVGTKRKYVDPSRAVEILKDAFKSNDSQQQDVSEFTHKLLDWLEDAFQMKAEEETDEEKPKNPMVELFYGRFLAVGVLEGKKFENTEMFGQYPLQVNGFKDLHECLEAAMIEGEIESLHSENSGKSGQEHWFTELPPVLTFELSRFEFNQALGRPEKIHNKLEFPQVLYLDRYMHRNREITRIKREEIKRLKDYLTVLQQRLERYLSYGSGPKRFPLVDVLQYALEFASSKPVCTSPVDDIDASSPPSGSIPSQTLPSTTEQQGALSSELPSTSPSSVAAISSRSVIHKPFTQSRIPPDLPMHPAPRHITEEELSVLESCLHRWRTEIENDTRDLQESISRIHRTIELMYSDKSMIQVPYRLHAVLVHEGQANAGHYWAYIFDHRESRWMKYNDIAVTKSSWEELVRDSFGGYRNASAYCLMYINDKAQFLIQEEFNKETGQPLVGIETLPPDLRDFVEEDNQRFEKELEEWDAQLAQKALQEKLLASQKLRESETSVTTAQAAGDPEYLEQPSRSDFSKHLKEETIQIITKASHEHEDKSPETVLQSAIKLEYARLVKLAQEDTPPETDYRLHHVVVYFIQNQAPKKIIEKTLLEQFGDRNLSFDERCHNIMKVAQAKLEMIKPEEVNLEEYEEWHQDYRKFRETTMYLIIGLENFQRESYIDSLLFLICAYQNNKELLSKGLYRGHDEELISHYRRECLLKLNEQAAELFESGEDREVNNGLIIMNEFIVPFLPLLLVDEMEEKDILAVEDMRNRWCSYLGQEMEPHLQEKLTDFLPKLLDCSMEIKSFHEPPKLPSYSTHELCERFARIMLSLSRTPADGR
Summary of the method: as §1

USP28 = target: T3, USP28 (UniProt Q96RU2)
T3 sequence (whole entry): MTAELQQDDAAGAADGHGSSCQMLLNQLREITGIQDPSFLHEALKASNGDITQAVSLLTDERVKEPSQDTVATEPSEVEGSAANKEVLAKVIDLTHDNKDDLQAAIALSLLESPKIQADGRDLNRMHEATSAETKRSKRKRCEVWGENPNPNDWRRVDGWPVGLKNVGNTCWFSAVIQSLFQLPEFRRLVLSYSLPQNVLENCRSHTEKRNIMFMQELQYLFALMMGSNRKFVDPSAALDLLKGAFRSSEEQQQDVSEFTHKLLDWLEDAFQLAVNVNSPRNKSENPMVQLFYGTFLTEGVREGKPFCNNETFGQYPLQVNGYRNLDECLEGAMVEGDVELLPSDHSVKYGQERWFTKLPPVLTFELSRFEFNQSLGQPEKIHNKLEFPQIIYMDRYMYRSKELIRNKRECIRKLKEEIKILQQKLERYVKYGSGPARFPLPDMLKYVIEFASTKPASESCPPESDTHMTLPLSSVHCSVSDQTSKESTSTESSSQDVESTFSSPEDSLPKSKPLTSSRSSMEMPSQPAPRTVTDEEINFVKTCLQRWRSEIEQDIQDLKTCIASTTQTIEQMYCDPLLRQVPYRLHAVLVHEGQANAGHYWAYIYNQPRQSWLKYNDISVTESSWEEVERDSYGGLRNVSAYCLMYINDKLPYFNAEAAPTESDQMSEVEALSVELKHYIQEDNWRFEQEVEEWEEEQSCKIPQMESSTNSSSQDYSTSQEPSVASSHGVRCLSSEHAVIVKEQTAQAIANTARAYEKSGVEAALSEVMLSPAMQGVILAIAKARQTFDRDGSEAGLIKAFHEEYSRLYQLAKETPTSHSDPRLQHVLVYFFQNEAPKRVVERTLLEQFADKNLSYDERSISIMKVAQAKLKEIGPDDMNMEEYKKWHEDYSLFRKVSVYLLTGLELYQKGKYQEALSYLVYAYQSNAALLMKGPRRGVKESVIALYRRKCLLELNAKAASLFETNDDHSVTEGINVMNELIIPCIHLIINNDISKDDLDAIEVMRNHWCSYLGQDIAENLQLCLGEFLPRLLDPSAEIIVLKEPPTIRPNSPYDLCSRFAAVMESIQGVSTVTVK
Summary of the method: as §1

Measured: log2 ratio of Biotin-Ahx-Ub-VS probe labelling

Cc1ccc2nnc(CNC(=O)CCl)n2c1
inactive: USP19 -0.0329 | USP24 0.0887 | USP25 0.182 | USP28 -0.241
